The text below walks through data of the supplement of paper PMC4709259.

Counter-ions that a name gives are not always drawn. ± gives the standard deviation.

For experiment [1], the system named is Jurkat. Description: mean cell size (FSC-A) relative to DMSO control (fraction of control); higher = larger cells. Conditions: 48 h. The method in brief: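 Jurkat cells seeded at 600 cells/µl were incubated 1 h, then exposed for 48h to the Enzo Screen-Well FDA Approved Drug Library v2.0 at 25µM in 0.9% (v/v) final DMSO. Drugs that cut counts below 20% of controls were diluted 10-fold and retested, down to 25nM. Cell count and mean cell size (forward scatter area) were read on an Accuri C6 flow cytometer, relative to solvent-only controls. Plates held 6-12 controls; values are means of 3 biological replicates.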

The test system of experiment [2] is Jurkat. Description: cell count relative to DMSO control (fraction of control); higher = more cells (less growth inhibition). Conditions: 48 h.

In the experiment with Jurkat [1], `C[C@]12CC[C@@H]3c4ccc(O)cc4C[C@@H](CCCCCCCCC[S+]([O-])CCCC(F)(F)C(F)(F)F)[C@H]3[C@@H]1CC[C@@H]2O` (stereo not given in full) [Fulvestrant] (concentration: 25 µM) returned a mean cell size of 0.942 ± 0.0098. In addition, the cell count with Jurkat [2] turned out to be 0.862 ± 0.061.

`CN(C)CCc1c[nH]c2ccc(CS(=O)(=O)N3CCCC3)cc12` [Almotriptan] (concentration: 25 µM): in the experiment with Jurkat [1], the mean cell size came to 0.95 ± 0.053. Also, the cell count in the experiment on Jurkat [2] was 0.62 ± 0.18.

Consider `C[C@]12CC[C@@H]3c4ccc(O)cc4CC[C@H]3[C@@H]1CC[C@@H]2O` [Estradiol] (concentration: 25 µM), for which the mean cell size in the experiment on Jurkat [1] is 0.892 ± 0.026. For the same compound, the cell count with Jurkat [2] came to 0.711 ± 0.1.

The compound `NC(=O)N1c2ccccc2CC(=O)c2ccccc21` [Oxcarbazepine] (concentration: 25 µM) had a mean cell size in the experiment on Jurkat [1] of 0.952 ± 0.015. This compound also gave a cell count with Jurkat [2] of 0.772 ± 0.15.

On to `CC1Cc2ccccc2N1NC(=O)c1ccc(Cl)c(S(N)(=O)=O)c1` (stereo not given) [Indapamide] (concentration: 25 µM), for which, in the experiment on Jurkat [1], the mean cell size was 0.978 ± 0.023. The compound further showed a cell count with Jurkat [2] of 0.497 ± 0.11.

In the experiment on Jurkat [1], `CC[C@@H](CO)NCCN[C@@H](CC)CO` [Ethambutol Dihydrochloride] (concentration: 25 µM) came in with a mean cell size of 1.02 ± 0.064. Moreover, the cell count with Jurkat [2] turned out to be 0.721 ± 0.18.

In the experiment on Jurkat [1], `CC(C)Cn1cnc2c(N)nc3ccccc3c21` [Imiquimod] (concentration: 25 µM) returned a mean cell size of 0.936 ± 0.018. This compound yielded a cell count in the experiment with Jurkat [2] of 0.44 ± 0.15.

`COc1cc2nc(N3CCN(C(=O)C4COc5ccccc5O4)CC3)nc(N)c2cc1OC` (stereo not given) [Doxazosin Mesylate] (concentration: 2.5 µM): in the experiment on Jurkat [1], the mean cell size was 1.01 ± 0.011. The same compound yielded a cell count in the experiment on Jurkat [2] of 0.79 ± 0.13.

`CC(=O)Oc1cc2c(s1)CCN(C(C(=O)C1CC1)c1ccccc1F)C2` (stereo not given) [Prasugrel] (concentration: 25 µM): the mean cell size in the experiment with Jurkat [1] was determined as 1.06 ± 0.023. In the experiment with Jurkat [2], this compound gave a cell count of 0.831 ± 0.14.

For the compound `Clc1ccc(C(c2ccccc2Cl)C(Cl)Cl)cc1` (stereo not given) [Mitotane] (concentration: 25 µM), the mean cell size in the experiment on Jurkat [1] is 1 ± 0.02. For the same compound, the cell count in the experiment with Jurkat [2] was found to be 0.866 ± 0.14.

In the experiment on Jurkat [1], `N[C@@H](CC(=O)N1CCn2c(nnc2C(F)(F)F)C1)Cc1cc(F)c(F)cc1F` [Sitagliptin Phosphate] (concentration: 25 µM) yielded a mean cell size of 0.999 ± 0.021. For the same compound, in the experiment on Jurkat [2], the cell count stood at 0.554 ± 0.18.

As to `CC1(C)S[C@@H]2[C@H](NC(=O)[C@H](N)c3ccccc3)C(=O)N2[C@H]1C(=O)O` [Ampicillin Trihydrate] (concentration: 25 µM), the mean cell size with Jurkat [1] came to 0.849 ± 0.05. In the experiment with Jurkat [2], this compound registered a cell count of 1.17 ± 0.068.

Consider `CC[C@H](C)[C@H](N)C1=N[C@H](C(=O)N[C@@H](CC(C)C)C(=O)N[C@H](CCC(=O)O)C(=O)N[C@H](C(=O)N[C@H]2CCCCNC(=O)[C@H](CC(N)=O)NC(=O)[C@@H](CC(=O)O)NC(=O)[C@H](Cc3cnc[nH]3)NC(=O)[C@@H](Cc3ccccc3)NC(=O)[C@H]([C@@H](C)CC)NC(=O)[C@@H](CCCN)NC2=O)[C@@H](C)CC)CS1` [Bacitracin] (concentration: 25 µM), for which the mean cell size in the experiment on Jurkat [1] worked out at 0.977 ± 0.038. Moreover, in the experiment on Jurkat [2], the cell count came to 0.476 ± 0.09.

Consider `CC(C)(C)NC(=O)[C@@H]1CN(Cc2cccnc2)CCN1C[C@@H](O)C[C@@H](Cc1ccccc1)C(=O)N[C@H]1c2ccccc2C[C@H]1O` [Indinavir] (concentration: 25 µM), for which the mean cell size with Jurkat [1] was 0.93 ± 0.056. Moreover, the cell count in the experiment on Jurkat [2] stood at 0.539 ± 0.068.

Turning to `Clc1ccc(CSC(Cn2ccnc2)c2ccc(Cl)cc2Cl)cc1` (stereo not given) [Sulconazole Nitrate] (concentration: 25 µM), the mean cell size in the experiment with Jurkat [1] was determined as 0.953 ± 0.023. Moreover, in the experiment with Jurkat [2], the cell count stood at 0.923 ± 0.11.

Compound `CCN(CC)CCNC(=O)c1c(C)[nH]c(/C=C2\C(=O)Nc3ccc(F)cc32)c1C` [Sunitinib Malate] (concentration: 250 nM) registered a mean cell size in the experiment with Jurkat [1] of 0.906 ± 0.031. Also, in the experiment on Jurkat [2], the cell count stood at 0.861 ± 0.089.

`CC(C)OC(=O)C(C)(C)Oc1ccc(C(=O)c2ccc(Cl)cc2)cc1` [Fenofibrate] (concentration: 25 µM) had a mean cell size in the experiment on Jurkat [1] of 1.01 ± 0.04. Besides, in the experiment on Jurkat [2], the cell count stood at 0.477 ± 0.067.

In the case of `CCCC(=O)O[C@]1(C(=O)COC(C)=O)CC[C@H]2[C@@H]3C[C@H](F)C4=CC(=O)C=C[C@]4(C)[C@@]3(F)[C@@H](O)C[C@@]21C` [Difluprednate] (concentration: 25 µM), the mean cell size in the experiment with Jurkat [1] was found to be 0.935 ± 0.037. In addition, the cell count in the experiment with Jurkat [2] was determined as 0.605 ± 0.14.

In the experiment on Jurkat [1], `CC(C)(C#N)c1cc(Cn2cncn2)cc(C(C)(C)C#N)c1` [Anastrozole] (concentration: 25 µM) returned a mean cell size of 0.98 ± 0.021. This compound had a cell count with Jurkat [2] of 0.933 ± 0.054.

The compound `CCC(=O)O[C@]1(C(=O)CCl)[C@@H](C)C[C@H]2[C@@H]3C[C@H](F)C4=CC(=O)C=C[C@]4(C)[C@@]3(F)[C@@H](O)C[C@@]21C` [Halobetasol Propionate] (concentration: 25 µM) gave a mean cell size with Jurkat [1] of 0.971 ± 0.034. Also, the cell count with Jurkat [2] is 0.883 ± 0.12.

In the experiment with Jurkat [1], `CC[C@@H]1C(=O)OC[C@@H]1Cc1cncn1C` [Pilocarpine·HCl] (concentration: 25 µM) had a mean cell size of 0.97 ± 0.049. In the experiment on Jurkat [2], this compound returned a cell count of 0.246 ± 0.11.

`CCCCC[C@H](O)/C=C/[C@H]1[C@H](O)CC(=O)[C@@H]1C/C=C\CCCC(=O)O` [Dinoprostone] (concentration: 25 µM): in the experiment with Jurkat [1], the mean cell size stood at 0.88 ± 0.019. In addition, the cell count with Jurkat [2] worked out at 0.399 ± 0.11.

Take `CC(C)c1c(C(=O)Nc2ccccc2)c(-c2ccccc2)c(-c2ccc(F)cc2)n1CC[C@@H](O)C[C@@H](O)CC(=O)O` [Atorvastatin Calcium] (concentration: 25 µM): the mean cell size in the experiment with Jurkat [1] came to 1.05 ± 0.028. In the experiment on Jurkat [2], this compound gave a cell count of 0.552 ± 0.07.

`COc1ccc(CCN(C)CCCC(C#N)(c2ccc(OC)c(OC)c2)C(C)C)cc1OC` (stereo not given) [Verapamil·HCl] (concentration: 25 µM): in the experiment with Jurkat [1], the mean cell size came out at 0.939 ± 0.025. In addition, in the experiment with Jurkat [2], the cell count was found to be 0.756 ± 0.042.

`Nc1nc2[nH]cc(CCc3ccc(C(=O)N[C@@H](CCC(=O)O)C(=O)O)cc3)c2c(=O)[nH]1` [Pemetrexed Disodium] (concentration: 2.5 µM) gave a mean cell size in the experiment with Jurkat [1] of 1.4 ± 0.058. This compound yielded a cell count in the experiment with Jurkat [2] of 0.247 ± 0.028.
